Potency and affinity values are given separately. The source made the active and inactive calls.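 Rule for the calls: active = increase of the KCNQ2 potassium channel current at -35 mV by at least one tested dose; inactive = no tested dose increases that current.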
The compounds below were run against Potassium voltage-gated channel subfamily KQT member 2 (Rattus norvegicus) (UniProt O88943) (assay: retigabine-insensitive KCNQ2 potentiators, concentration-response, dose response, cell-based, retigabine-insensitive compounds (AID 2654)). Conditions: KCNQ2-CHO cells, automated patch clamp current potentiation; at 30 µM (top of the series).
Chain of Potassium voltage-gated channel subfamily KQT member 2 (Rattus norvegicus) (O88943 whole entry, looked up): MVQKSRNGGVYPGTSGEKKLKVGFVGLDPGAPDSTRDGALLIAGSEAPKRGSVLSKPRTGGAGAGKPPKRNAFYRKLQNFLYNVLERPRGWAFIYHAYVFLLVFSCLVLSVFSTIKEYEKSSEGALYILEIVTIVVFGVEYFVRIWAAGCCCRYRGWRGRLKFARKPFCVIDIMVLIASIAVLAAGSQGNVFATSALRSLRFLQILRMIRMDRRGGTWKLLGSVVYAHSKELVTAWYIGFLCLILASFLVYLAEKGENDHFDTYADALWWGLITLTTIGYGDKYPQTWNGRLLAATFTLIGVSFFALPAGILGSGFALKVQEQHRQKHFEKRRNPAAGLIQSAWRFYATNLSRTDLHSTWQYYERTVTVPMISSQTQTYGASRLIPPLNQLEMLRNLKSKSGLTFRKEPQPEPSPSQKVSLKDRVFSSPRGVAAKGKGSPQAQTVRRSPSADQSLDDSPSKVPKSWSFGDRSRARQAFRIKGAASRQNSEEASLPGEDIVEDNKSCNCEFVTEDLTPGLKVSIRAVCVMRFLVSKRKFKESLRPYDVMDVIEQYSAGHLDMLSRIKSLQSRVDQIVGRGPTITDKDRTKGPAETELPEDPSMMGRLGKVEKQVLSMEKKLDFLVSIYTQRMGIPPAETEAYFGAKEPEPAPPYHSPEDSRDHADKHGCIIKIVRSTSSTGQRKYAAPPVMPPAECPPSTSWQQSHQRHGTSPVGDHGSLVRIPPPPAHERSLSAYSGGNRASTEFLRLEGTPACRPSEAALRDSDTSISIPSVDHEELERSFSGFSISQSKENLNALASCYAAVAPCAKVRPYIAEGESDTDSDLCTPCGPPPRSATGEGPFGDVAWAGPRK

outcome, inactive:
Cc1ccnc(NC(=O)Nc2cccc(F)c2)c1
COc1cc(NC(=S)Nc2cccnc2)cc(OC)c1
Fc1ccc(NC(=S)Nc2cccnc2)c(F)c1
Cc1ccc(CNC(=S)Nc2cccnc2)cc1
S=C(Nc1cccnc1)NC1CCCc2ccccc21 (configuration not stated)
S=C(Nc1cccnc1)NC1CCCC1
Cc1ccc(NC(=S)Nc2cccnc2)cc1
O=C(Nc1cccnc1)Nc1ccc(Br)cc1Cl
O=C(Nc1cccc(F)c1)Nc1nccs1
Fc1ccc(NC(=S)Nc2cccnc2)c(Cl)c1
Cc1ccnc(NC(=O)NCc2ccc(Cl)cc2Cl)c1
COc1ccc(NC(=O)Nc2cccnc2)c(OC)c1
O=C(Nc1cccnc1)Nc1cc(Cl)cc(Cl)c1
O=C(Nc1cccnc1)N(CC1CC1)c1ccccc1
COc1ccccc1NC(=O)Nc1cccnc1
CCOc1ccccc1NC(=O)Nc1cccnc1
S=C(NCc1ccc(Cl)cc1Cl)Nc1cccnc1
Cc1cncc(NC(=O)NCc2ccc(Cl)cc2Cl)c1
O=C(NCc1ccc(Cl)cc1Cl)Nc1ccc(Br)nc1
Cc1cc(Cl)ccc1NC(=S)Nc1cccnc1
Cc1nc(F)ccc1NC(=O)NCc1ccc(Cl)cc1Cl
COc1ccc(NC(=S)Nc2cccnc2)c(OC)c1
Fc1ccc(NC(=S)Nc2cccnc2)cc1Cl
Cc1cc(NC(=O)NCc2ccc(Cl)cc2Cl)cnc1Cl
O=C(Nc1cccnc1)Nc1ccc(F)cc1F
O=C(Nc1cccnc1)Nc1ccc(Cl)cc1Cl

potentiation, 96.9:
FC(F)(F)c1cccc(NC(=S)Nc2cccnc2)c1

From PubChem BioAssay AID2654 (Johns Hopkins Ion Channel Center, 2010)
